Laboratory results as given in PubChem BioAssay AID1259240 (Keith Lab, Institute of Cancer Science, University of …, 2017).
Unmarked numbers belong to inactive results. The source made the active and inactive calls. Cut-off read from the data, not from the text of the source: active = fold change mostly below about -2 (no sharp cut-off); inactive = mostly above about -1.8.

Assay: TERT promoter activity modulators, primary screen, cell-based, luciferase reporter, human (AID 1259240)
Conditions: A2780 TERT promoter luciferase reporter, 16 h; at 20 µM, fold versus average of vehicle-only wells

**Q.** For `Cc1ccc2c(c1)/C(=c1/sc3n(c1=O)CN(c1ccc(Cl)cc1)CN=3)C(=O)N2`, which fold change is on record?
**A.** -1.65

**Q.** With `COc1nc(NC(C)(C)C)nc(Oc2ccc(=O)[nH]n2)n1` as the compound, how does the fold change read?
**A.** 2 (active)

**Q.** For `COc1ccc(S(=O)(=O)N2N=C(c3ccc(NS(C)(=O)=O)cc3)CC2c2ccco2)cc1` (centres undefined), which fold change is on record?
**A.** 1.12

**Q.** With `NC(=O)c1ccc(N=c2oc3ccccc3cc2S(=O)(=O)c2ccccc2)cc1` as the compound, how does the fold change read?
**A.** 1.06

**Q.** Which fold change does the source give for `Cc1nc2sccn2c1-c1csc(Nc2ccc(O)cc2)n1` here?
**A.** -1.8

**Q.** With `O=C(O)CCN1C(=O)c2ccccc2S1(=O)=O` as the compound, how does the fold change read?
**A.** -1.2

**Q.** For `CCOc1cccc2cc(S(=O)(=O)c3ccc(C(C)(C)C)cc3)c(=O)oc12`, which fold change is on record?
**A.** -1.2

**Q.** Which fold change does the source give for `CCN1/C(=C/C=C/c2sc3cc(NC(C)=O)ccc3[n+]2CC)Sc2cc(NC(C)=O)ccc21` here?
**A.** -2.62 (active)

**Q.** Which fold change does the source give for `c1ccn2c(SCc3ccc4c(c3)OCCO4)nnc2c1` here?
**A.** 1.6

**Q.** Which fold change does the source give for `COc1ccc2cc3c(N)nn(C(=O)CN4CCOCC4)c3nc2c1` here?
**A.** -1.27

**Q.** For `CC(=O)N1CCC(N(C(=O)Nc2ccc(F)cc2)C2CCCC2)CC1`, which fold change is on record?
**A.** -1.02

**Q.** With `O=C(Nc1ccc(F)cc1)C(=O)Nc1ccc2nc3n(c(=O)c2c1)CCCCC3` as the compound, how does the fold change read?
**A.** -1.07

**Q.** For `O=C(CSc1ncnc2ccccc12)Nc1cccc(F)c1`, which fold change is on record?
**A.** 1.32

**Q.** With `CN(C)C(=O)Nc1ccc2snnc2c1` as the compound, how does the fold change read?
**A.** 1.12

**Q.** For `CCOC(=O)C1=C(CS(=O)(=O)c2ccc(F)c(Cl)c2)NC(=O)NC1c1ccc(Cl)cc1` (centres undefined), which fold change is on record?
**A.** 1.33

**Q.** For `COc1ccc2c(NCC3=CC=CC3)cc(C)nc2c1`, which fold change is on record?
**A.** -1.73

**Q.** With `Cc1ccc2c(c1)c(-c1ccccc1)nc1nncn12` as the compound, how does the fold change read?
**A.** 1.67

**Q.** For `Cc1c(NC(=O)c2ncn[nH]2)c(=O)n(-c2ccccc2)n1C`, which fold change is on record?
**A.** -1.33

**Q.** Which fold change does the source give for `O=C(CN1C(=O)c2ccccc2S1(=O)=O)N1CCN(c2cccc(Cl)c2)CC1` here?
**A.** -1.25

**Q.** Which fold change does the source give for `COC(=O)CSc1nnc2sc3ccccc3n12` here?
**A.** -1.32

**Q.** Which fold change does the source give for `Cc1cccc(NC(=O)C2CCCN(S(=O)(=O)c3cnc[nH]3)C2)n1` (centres undefined) here?
**A.** -2.48 (active)

**Q.** With `CCOC(=O)Cn1c(=O)oc2cc(S(=O)(=O)NCCC(C)C)ccc21` as the compound, how does the fold change read?
**A.** -1

**Q.** For `CCCCNS(=O)(=O)c1ccc(C)c(-c2nnc3c4ccccc4c(C)nn23)c1`, which fold change is on record?
**A.** -1.28

**Q.** With `CCc1ccc2c(c1)c1n[nH]c(=S)nc1n2CC` as the compound, how does the fold change read?
**A.** 1.17

**Q.** For `CCOC(=O)Cc1csc(NC(=O)Nc2cccs2)n1`, which fold change is on record?
**A.** 1.33

**Q.** For `CCn1c2ccccc2c2nnc(SCC(=O)Nc3nnc(C(C)C)s3)nc21`, which fold change is on record?
**A.** -1.93

**Q.** For `CCCCN(C)C(=O)Cn1c(=O)oc2cc(S(=O)(=O)N3CC(C)CC(C)C3)ccc21` (centres undefined), which fold change is on record?
**A.** 1.08

**Q.** With `O=C(Nc1nnc(N2CCCCC2)s1)Nc1ccccc1Cl` as the compound, how does the fold change read?
**A.** -2.93 (active)

**Q.** With `COc1ccc(-c2c(C)oc3c(CN4CCN(C)CC4)c(O)ccc3c2=O)cc1OC` as the compound, how does the fold change read?
**A.** 1.39

**Q.** With `COC(=O)CN1C(=O)C(O)(CC(=O)c2ccc(Br)cc2)c2ccccc21` (centres undefined) as the compound, how does the fold change read?
**A.** -1.49

**Q.** Which fold change does the source give for `O=C(CN1C(=O)c2ccccc2C1=O)Nc1nccs1` here?
**A.** -1.42

**Q.** With `CCOC(=O)C1CCCN(c2c(N3CCN(c4ccc(F)cc4)CC3)c(=O)c2=O)C1` (centres undefined) as the compound, how does the fold change read?
**A.** -1.2

**Q.** With `CN(CC(=O)Nc1ccc(Br)cc1)S(=O)(=O)c1ccc2c(c1)CCC(=O)N2` as the compound, how does the fold change read?
**A.** -1.38

**Q.** Which fold change does the source give for `CCn1c(SCc2nc(-c3ccc(Cl)cc3)no2)nnc1-c1ccco1` here?
**A.** -2.86 (active)

**Q.** With `NC(=O)C1CCN(C(=O)N2c3ccccc3Sc3ccccc32)CC1` as the compound, how does the fold change read?
**A.** -2.9 (active)

**Q.** For `COc1ccc2c(c1)/C(=c1/sc3n(c1=O)CN(c1ccc(C)c(Cl)c1)CN=3)C(=O)N2`, which fold change is on record?
**A.** -1.71

**Q.** For `CS(=O)(=O)Nc1ccc(C2=NN(S(C)(=O)=O)C(c3ccccc3)C2)cc1` (centres undefined), which fold change is on record?
**A.** 1.5

**Q.** For `Cc1ccc(S(=O)(=O)N2N=C(c3ccc(NS(C)(=O)=O)cc3)CC2c2ccco2)cc1` (centres undefined), which fold change is on record?
**A.** -1.45

**Q.** With `NCCn1c(-c2cccnc2)n[nH]c1=S` as the compound, how does the fold change read?
**A.** -1.19
